FLuc counter: qHTS profiling assay for firefly luciferase inhibitor/activator using purifed enzyme and Km concentrations of substrates (counterscreen for miR-21 project). Luciferin 4-monooxygenase (Photinus pyralis), P08659. purified FLuc, Km substrates, luminescence inhibition. Potency, µM (highest dose often 57.5 µM), without a hit: top-dose activity change, negative = inhibition, actives largely listed as inhibitors. 360,000 tested, 6.9% active. AID 588342, 2011;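 note: plate controls were vehicle for no effect and reference inhibitor for full effect; nearly all actives have a fitted effect of over 55% in size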
Target sequence (P08659 whole entry, looked up): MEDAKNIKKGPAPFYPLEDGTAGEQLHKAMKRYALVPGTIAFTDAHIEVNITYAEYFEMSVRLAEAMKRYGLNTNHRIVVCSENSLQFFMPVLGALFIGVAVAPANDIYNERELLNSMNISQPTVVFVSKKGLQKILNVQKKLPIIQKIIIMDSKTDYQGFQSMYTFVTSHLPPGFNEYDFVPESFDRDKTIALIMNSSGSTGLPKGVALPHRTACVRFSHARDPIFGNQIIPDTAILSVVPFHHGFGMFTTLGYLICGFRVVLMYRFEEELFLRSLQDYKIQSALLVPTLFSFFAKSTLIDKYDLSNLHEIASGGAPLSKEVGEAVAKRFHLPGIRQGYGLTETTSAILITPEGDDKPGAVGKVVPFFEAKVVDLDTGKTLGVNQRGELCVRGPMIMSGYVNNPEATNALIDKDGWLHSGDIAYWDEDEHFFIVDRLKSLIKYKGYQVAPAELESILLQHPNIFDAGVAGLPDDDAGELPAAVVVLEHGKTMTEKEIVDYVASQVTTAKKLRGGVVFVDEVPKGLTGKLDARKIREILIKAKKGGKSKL
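Purified P. pyralis luciferase (10nM final) with 10uM D-luciferin and 10uM ATP (Km levels) in 50mM Tris acetate pH 7.5, 10mM Mg acetate, 0.01% Tween-20, 0.05% BSA; qHTS 6-point titration, ~60 µM downward; luminescence read.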
ELG1 genotox: qHTS screen for small molecules that induce genotoxicity in human embryonic kidney (HEK293T) cells expressing luciferase-tagged ELG1 | HEK293T ELG1-luciferase reporter, luminescence, 16 h | Potency, µM (series often up to 46 µM), inactives show at the top dose activity change, positive = activation, actives largely listed as activators | 330,000 tested, 1.3% active; note: % of control where 0% means no effect; nearly all actives have a fitted effect of over 60% in size
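After overnight (16 hr) compound treatment at 37 °C, ELG1-luciferase HEK293T cells were lysed with ONE-Glo; luminescence quantified 30 min later at room temperature.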
NPC1 promoter act: qHTS Assay for NPC1 Promoter Activators | 320,000 tested, 2.4% active | AID 485313, 2010 | Huh7 NPC1 promoter luciferase reporter, 24 h | Potency, µM (series often up to 9.22 µM), without a hit: at the top dose activation, actives largely listed as activators; note: % of control where 0% means no effect; nearly all actives have a fitted effect of over 60% in size
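Huh7 cells stably carrying NPC1 promoter–luciferase, plated in Opti-MEM with 10% FBS for 2 h, were exposed to compound in DMSO for 24 h at 37 °C; luciferase reagent was added for 10 min and luminescence read.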
Rab9 prom act: qHTS Assay for Rab9 Promoter Activators; Huh7 Rab9 promoter-luciferase reporter, luminescence, 24 h; Potency, µM (doses to about 9.22 µM), inactives show at the highest dose activation, negative = inhibition, usual class: activators; 320,000 tested, 2.8% active; AID 485297, 2010; note: % of control where 0% means no effect; nearly all actives have a fitted effect of over 60% in size
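Rab9 promoter-driven luciferase in stably transfected Huh7 cells; 1500 cells/well rested 2 h, exposed to compound in DMSO for 24 h at 37 °C, 5% CO2. Luminescence read 10 min after adding luciferase reagent at ambient temperature.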
SMN2 splice up: qHTS Assay for Enhancers of SMN2 Splice Variant Expression; HEK293 SMN2-luciferase splicing reporter, luminescence, 30-36 h; 210,000 tested, 2.8% active; AID 1458, 2008; Potency, µM (doses to about 46.1 µM), for inactives: top-dose activity change, positive = activation, hits mostly activators; note: % of control where 0% means no effect; nearly all actives have a fitted effect of over 55% in size
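HEK293 cells carry an SMN2 minigene-luciferase reporter in which exon 7 inclusion puts luciferase in frame. Cells were seeded at 2000 cells/well, attached for 10-12 hours, then exposed to compounds for 30-36 hours at 37C before ONE-Glo luminescence.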
* marks the source's active call; other numbers are inactive results; [ ] = another dose, or the depositor's remark. In the library only some 7.4% were active in any assay of this set; here they are far more common. Calls come from the whole dose curve; as a rule, active = well fitted curve in the direction sought with a large enough effect; inconclusive = small, poorly fitted or top-dose-only effect, or another doubt; inactive = no such curve, though single readings can be large; an effect the other way counts as inactive or inconclusive. Potency is the fitted concentration of half-maximal effect.

How did CCOC(=O)C1CCCN(C(=O)COc2ccc(S(=O)(=O)N(CC)c3ccccc3)cc2)C1 (centres undefined) do in these assays?
FLuc counter: -2%; ELG1 genotox: -6%; NPC1 promoter act: -4%; Rab9 prom act: -6%; SMN2 splice up: -15%

Results for C/C(N=NC(=[SH+])SCc1ccccc1)=C1\C=CC=CN1.[Cl][Cu] ?
SMN2 splice up: -64%[9.22 µM]

How did CCc1ccc(C(=O)Nc2cccc(-c3nc4cc(C(C)C)ccc4o3)c2)cc1 do in these assays?
FLuc counter: 2.7µM*; SMN2 splice up: -5%

How did COc1ccc(NC(=O)N2CC3(CCN(C(=O)c4ccco4)CC3)C2)cc1 do in these assays?
SMN2 splice up: -3%

What do the screens show for `COc1ccc2nc3sc(C(=O)NCCN4CCc5ccccc5C4)cc3cc2c1`?
FLuc counter: inconclusive; ELG1 genotox: 7%; NPC1 promoter act: 2%; Rab9 prom act: 13%; SMN2 splice up: 4%

What do the screens show for `COc1ccc(C(=O)Nc2ccccc2C(=O)O)cc1NC(=O)C(c1ccccc1)c1ccccc1`?
FLuc counter: 13µM*; ELG1 genotox: 4%; NPC1 promoter act: 20%; Rab9 prom act: 22%

How did O=C(Nc1ccc(F)cc1F)c1csc(-c2ccncc2)n1 do in these assays?
FLuc counter: inconclusive; ELG1 genotox: 9%; NPC1 promoter act: 15%; Rab9 prom act: 11%; SMN2 splice up: 9%

What do the screens show for `O=C(O)C1CCCCN1C(=O)c1cc2c(s1)CCCCC2` (centres undefined)?
ELG1 genotox: 2%; NPC1 promoter act: -8%; Rab9 prom act: 0%

What do the screens show for `CCc1nnc(NC(=O)C2COc3ccccc3O2)s1` (centres undefined)?
FLuc counter: 12µM*; ELG1 genotox: inconclusive; NPC1 promoter act: 3.2µM*; Rab9 prom act: 2.8µM*; SMN2 splice up: 11µM*

How did CC(=O)c1ccc(NC2=NS(=O)(=O)c3ccccc32)cc1 do in these assays?
FLuc counter: inconclusive; SMN2 splice up: 9%

What do the screens show for `COc1cc(N/N=C(\C)c2ccc(N)cc2)nc(-c2ccccc2)n1`?
FLuc counter: 15µM*; ELG1 genotox: -5%; NPC1 promoter act: 7%; Rab9 prom act: 28%; SMN2 splice up: 9%

What do the screens show for `CCOC(=O)c1sc(-c2ccccc2)cc1N`?
FLuc counter: 13µM*; ELG1 genotox: 13µM*; NPC1 promoter act: inconclusive; Rab9 prom act: inconclusive; SMN2 splice up: inconclusive

How did CC(=O)Nc1sc(N/N=C\c2ccc(O)cc2)nc1-c1cccs1 do in these assays?
FLuc counter: 12µM*; ELG1 genotox: inconclusive; NPC1 promoter act: 11%; Rab9 prom act: 22%

What do the screens show for `O=C(CSc1nnc(Nc2ccccc2)s1)NCc1ccco1`?
FLuc counter: inconclusive; ELG1 genotox: -4%; NPC1 promoter act: 0%; Rab9 prom act: 10%; SMN2 splice up: -17%

Results for Cc1cc(=O)oc(C)c1C(=O)OCC(=O)c1ccc(Br)cc1 ?
FLuc counter: 9.5µM*; ELG1 genotox: -1%; NPC1 promoter act: 1%; Rab9 prom act: 12%; SMN2 splice up: -18%

What do the screens show for `CCCCCc1nnc(NC(=O)C2COc3ccccc3O2)s1` (centres undefined)?
FLuc counter: inconclusive; ELG1 genotox: inconclusive; NPC1 promoter act: 21%; Rab9 prom act: 29%; SMN2 splice up: -2%

Results for CCOC(=O)COc1ccc(-c2nnc(-c3ccccc3)o2)cc1 ?
FLuc counter: 6µM*; ELG1 genotox: 21%; NPC1 promoter act: 3%; Rab9 prom act: 11%

How did Cc1c(C(=O)Nc2ccccc2F)sc2ncn(CC(=O)N3CCOCC3)c(=O)c12 do in these assays?
FLuc counter: -10%; ELG1 genotox: 5%; NPC1 promoter act: -1%; Rab9 prom act: -5%

How did N#CC1=C2Sc3ccccc3N2CCCC1=O do in these assays?
FLuc counter: -19%; ELG1 genotox: inconclusive; NPC1 promoter act: inconclusive; Rab9 prom act: inconclusive; SMN2 splice up: 6%

Results for CSc1nnc2c3ccccc3n(Cc3ccccc3)c2n1 ?
FLuc counter: 2%; ELG1 genotox: 1%; NPC1 promoter act: 1%; Rab9 prom act: -6%; SMN2 splice up: -7%

How did CCOC(=O)c1ccc2c(c1)nc(-c1ccccn1)n2CC do in these assays?
FLuc counter: 1.5µM*; ELG1 genotox: inconclusive; NPC1 promoter act: inconclusive; Rab9 prom act: 3.5µM*

What do the screens show for `COc1ccc2c(c1)CC/C2=N\OC(=O)c1ccccc1C`?
FLuc counter: 1.5µM*; ELG1 genotox: inconclusive; NPC1 promoter act: inconclusive; Rab9 prom act: inconclusive; SMN2 splice up: 0%

Results for O=C(O)c1ccc(/C=C/c2ccc3cccc(O)c3n2)cc1 ?
FLuc counter: 2.4µM*; ELG1 genotox: inconclusive; NPC1 promoter act: 3.5µM*; Rab9 prom act: 3.5µM*; SMN2 splice up: 22µM*

Results for COc1ccc([C@H]2CC(=O)C=C(c3cccc4c3Oc3ccccc3S4)C2)cc1 ?
FLuc counter: 1%; ELG1 genotox: -2%; NPC1 promoter act: -5%; Rab9 prom act: -2%

What do the screens show for `O=C(CN1C(=O)CC(c2ccccc2)=Nc2ccccc21)Nc1ccc(Br)cc1`?
FLuc counter: -3%

How did O=C(/C=C\Nc1ccccc1Br)c1ccc2c(c1)OCO2 do in these assays?
FLuc counter: 0.085µM*; ELG1 genotox: inconclusive; NPC1 promoter act: inconclusive; Rab9 prom act: 0.45µM*; SMN2 splice up: 3.2µM*

What do the screens show for `O=C(N/N=C/c1ccccc1OC(=O)c1ccc2c(c1)OCO2)c1cccc(F)c1`?
FLuc counter: 2%; ELG1 genotox: inconclusive; NPC1 promoter act: 0%; Rab9 prom act: 0%; SMN2 splice up: -98%

What do the screens show for `Cc1ccc(N/N=C(\C#N)C(=O)c2ccsc2)cc1`?
FLuc counter: inconclusive; ELG1 genotox: -5%; NPC1 promoter act: 22%; Rab9 prom act: 12%

What do the screens show for `Fc1ccccc1CSc1nnc(-c2cccnc2)o1`?
FLuc counter: 17µM*; ELG1 genotox: inconclusive; NPC1 promoter act: 4µM*; Rab9 prom act: 3.2µM*; SMN2 splice up: inconclusive

Results for CC(C)(C)C(=O)OCc1nc(-c2ccc3c(c2)OCCO3)cs1 ?
FLuc counter: 0.54µM*; ELG1 genotox: inconclusive; NPC1 promoter act: 2.8µM*; Rab9 prom act: 3.2µM*

Results for CN(C)C1(CNC(=O)C2CCN(S(=O)(=O)c3ccccc3C(F)(F)F)CC2)CCCCC1 ?
FLuc counter: 2%; ELG1 genotox: 5%; NPC1 promoter act: 4%; Rab9 prom act: -6%

Results for COc1ccc(-n2nc(C(=O)NCC(=O)NCc3cccc(F)c3)c3ccccc3c2=O)cc1Cl ?
FLuc counter: -1%; ELG1 genotox: 0%; NPC1 promoter act: 0%; Rab9 prom act: 3%

Source: PubChem BioAssay
